Source: the supplement of paper PMC12494721
Counter-ions that a name gives are not always drawn.

Key:
Details in all cases: 20 µM; incubation time: 27 h, anaerobic, 37 °C;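 for the amine columns active = adjusted P below 0.05 in both replicates with a change the same way and a mean fold change under 0.8 or over 1.25; inactive = the rest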
[1] = system: Clostridium sporogenes DSM 1664; test: growth (OD595) fold change vs plate DMSO controls (fold change (ratio)); higher = more growth
Method in brief: (§1)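 To obtain OD, 595 nm absorbance readings were blank-subtracted, corrected for compound background using 20 µM compound solutions in water, and multiplied by a calibration factor of 5. They came from 96-well mGAM cultures grown anaerobically for 27 h at 37 °C and shaken before reading. Growth is the fold change relative to the median of plate DMSO controls. Two biological replicates were averaged, and fold changes above 1.5 were set to NA.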

Escherichia coli IAI1 [2] = test: as above
Method in brief: as §1

[3] = system: Klebsiella aerogenes DSM 30053; test: as above
Method in brief: as §1

[4] = system: Ruminococcus gnavus DSM 108212; test: as above
Method in brief: as §1

[5] = system: Klebsiella aerogenes DSM 30053; test: fold change of Histamine concentration vs plate DMSO controls (fold change (ratio)); higher = more amine produced, active = hit call of the paper (significant change in both replicates, either direction)
Method in brief: (§2)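 Amine values are fold changes relative to DMSO-only wells on the same plate. They derive from 27 h, 37 °C anaerobic mGAM cultures of four gut bacterial strains in 80 µL wells, dosed at 20 µM final, or 50 µM final for sweeteners. Extraction of the whole culture, LC–triple-quadrupole MS in dynamic MRM mode, external calibration curves and within-batch drift correction were used, with 2 biological replicates averaged.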

[6] = system: Clostridium sporogenes DSM 1664; test: fold change of Tryptamine concentration vs plate DMSO controls (fold change (ratio)); higher = more amine produced, active = hit call of the paper (significant change in both replicates, either direction)
Method in brief: as §2

[7] = system: Ruminococcus gnavus DSM 108212; test: as above
Method in brief: as §2

Escherichia coli IAI1 [8] = test: fold change of Putrescine concentration vs plate DMSO controls (fold change (ratio)); higher = more amine produced, active = hit call of the paper (significant change in both replicates, either direction)
Method in brief: as §2

[9] = system: Klebsiella aerogenes DSM 30053; test: as above
Method in brief: as §2

Escherichia coli IAI1 [10] = test: fold change of Cadaverine concentration vs plate DMSO controls (fold change (ratio)); higher = more amine produced, active = hit call of the paper (significant change in both replicates, either direction)
Method in brief: as §2

[11] = system: Klebsiella aerogenes DSM 30053; test: as above
Method in brief: as §2

[12] = system: Ruminococcus gnavus DSM 108212; test: fold change of 2-Phenylethylamine concentration vs plate DMSO controls (fold change (ratio)); higher = more amine produced, active = hit call of the paper (significant change in both replicates, either direction)
Method in brief: as §2

CC[C@@H](C(N)=O)N1CCCC1=O [Levetiracetam]
growth [1]: 1.02
growth (Escherichia coli IAI1 [2]): 1.01
growth [3]: 1.08
growth [4]: 0.829
fold change of Histamine concentration [5]: 0.827 (inactive)
fold change of Tryptamine concentration [6]: 1.06 (inactive)
fold change of Tryptamine concentration [7]: 1.07 (inactive)
fold change of Putrescine concentration (Escherichia coli IAI1 [8]): 1.06 (inactive)
fold change of Putrescine concentration [9]: 0.951 (inactive)
fold change of Cadaverine concentration (Escherichia coli IAI1 [10]): 1.02 (inactive)
fold change of Cadaverine concentration [11]: 1.05 (inactive)
fold change of 2-Phenylethylamine concentration [12]: 1.07 (inactive)

CC(Oc1ccc(Oc2nc3ccc(Cl)cc3o2)cc1)C(=O)O (racemic)
growth [1]: 1.06
growth (Escherichia coli IAI1 [2]): 1.04
growth [3]: 1.02
growth [4]: 1.01
fold change of Histamine concentration [5]: 0.989 (inactive)
fold change of Tryptamine concentration [6]: 1 (inactive)
fold change of Tryptamine concentration [7]: 1 (inactive)
fold change of Putrescine concentration (Escherichia coli IAI1 [8]): 1.03 (inactive)
fold change of Putrescine concentration [9]: 1.01 (inactive)
fold change of Cadaverine concentration (Escherichia coli IAI1 [10]): 0.937 (inactive)
fold change of Cadaverine concentration [11]: 1.02 (inactive)
fold change of 2-Phenylethylamine concentration [12]: 1.01 (inactive)

O=c1[nH]c2ccccc2n1C1CCN(CCCC(c2ccc(F)cc2)c2ccc(F)cc2)CC1 [Pimozide]
growth [1]: 1.41
growth (Escherichia coli IAI1 [2]): 0.978
growth [3]: 0.99
growth [4]: 1.25
fold change of Histamine concentration [5]: 1.01 (inactive)
fold change of Tryptamine concentration [6]: 0.938 (inactive)
fold change of Tryptamine concentration [7]: 0.846 (inactive)
fold change of Putrescine concentration (Escherichia coli IAI1 [8]): 0.979 (inactive)
fold change of Putrescine concentration [9]: 1.01 (inactive)
fold change of Cadaverine concentration (Escherichia coli IAI1 [10]): 0.964 (inactive)
fold change of Cadaverine concentration [11]: 0.995 (inactive)
fold change of 2-Phenylethylamine concentration [12]: 0.898 (inactive)

C#C[C@]1(O)CC[C@H]2[C@@H]3CCC4=CC(=O)CCC4=C3C=C[C@@]21CC [Gestrinone]
growth [1]: 1.02
growth (Escherichia coli IAI1 [2]): 0.985
growth [3]: 0.996
growth [4]: 1.04
fold change of Histamine concentration [5]: 0.947 (inactive)
fold change of Tryptamine concentration [6]: 1.03 (inactive)
fold change of Tryptamine concentration [7]: 1.16 (inactive)
fold change of Putrescine concentration (Escherichia coli IAI1 [8]): 0.88 (inactive)
fold change of Putrescine concentration [9]: 0.96 (inactive)
fold change of Cadaverine concentration (Escherichia coli IAI1 [10]): 0.913 (inactive)
fold change of Cadaverine concentration [11]: 1.03 (inactive)
fold change of 2-Phenylethylamine concentration [12]: 1.18 (inactive)

CCN(CC)C(C)C(=O)c1ccccc1 (stereo unspecified) [Amfepramone hydrochloride]
growth [1]: 1.04
growth (Escherichia coli IAI1 [2]): 1.05
growth [3]: 1.02
growth [4]: 1.06
fold change of Histamine concentration [5]: 0.955 (inactive)
fold change of Tryptamine concentration [6]: 1.03 (inactive)
fold change of Tryptamine concentration [7]: 1.06 (inactive)
fold change of Putrescine concentration (Escherichia coli IAI1 [8]): 1.06 (inactive)
fold change of Putrescine concentration [9]: 0.982 (inactive)
fold change of Cadaverine concentration (Escherichia coli IAI1 [10]): 0.938 (inactive)
fold change of Cadaverine concentration [11]: 1.01 (inactive)
fold change of 2-Phenylethylamine concentration [12]: 1.06 (inactive)

CC1(C)[C@H](/C=C(\Cl)C(F)(F)F)[C@@H]1C(=O)OC(C#N)c1cccc(Oc2ccccc2)c1 (stereo partly specified)
growth [1]: 0.953
growth (Escherichia coli IAI1 [2]): 0.991
growth [3]: 0.981
growth [4]: 0.999
fold change of Histamine concentration [5]: 0.987 (inactive)
fold change of Tryptamine concentration [6]: 0.918 (inactive)
fold change of Tryptamine concentration [7]: 1.03 (inactive)
fold change of Putrescine concentration (Escherichia coli IAI1 [8]): 0.976 (inactive)
fold change of Putrescine concentration [9]: 0.987 (inactive)
fold change of Cadaverine concentration (Escherichia coli IAI1 [10]): 1.02 (inactive)
fold change of Cadaverine concentration [11]: 0.995 (inactive)
fold change of 2-Phenylethylamine concentration [12]: 1.08 (inactive)

Cc1nnc(-c2ccccc2)c(=O)n1N
growth [1]: 0.969
growth (Escherichia coli IAI1 [2]): 1.05
growth [3]: 0.993
growth [4]: 1.01
fold change of Histamine concentration [5]: 1.04 (inactive)
fold change of Tryptamine concentration [6]: 0.988 (inactive)
fold change of Tryptamine concentration [7]: 1.04 (inactive)
fold change of Putrescine concentration (Escherichia coli IAI1 [8]): 0.965 (inactive)
fold change of Putrescine concentration [9]: 1 (inactive)
fold change of Cadaverine concentration (Escherichia coli IAI1 [10]): 1.03 (inactive)
fold change of Cadaverine concentration [11]: 0.972 (inactive)
fold change of 2-Phenylethylamine concentration [12]: 1.13 (inactive)

CCC(C)c1ccccc1OC(=O)NC (stereo unspecified)
growth [1]: 1.06
growth (Escherichia coli IAI1 [2]): 0.988
growth [3]: 1.09
growth [4]: 1.01
fold change of Histamine concentration [5]: 0.948 (inactive)
fold change of Tryptamine concentration [6]: 0.949 (inactive)
fold change of Tryptamine concentration [7]: 1.01 (inactive)
fold change of Putrescine concentration (Escherichia coli IAI1 [8]): 1.05 (inactive)
fold change of Putrescine concentration [9]: 1.01 (inactive)
fold change of Cadaverine concentration (Escherichia coli IAI1 [10]): 0.972 (inactive)
fold change of Cadaverine concentration [11]: 1 (inactive)
fold change of 2-Phenylethylamine concentration [12]: 1.03 (inactive)

CC(=O)[C@H]1CC[C@H]2[C@@H]3CC[C@H]4C[C@H](O)CC[C@]4(C)[C@H]3C(=O)C[C@]12C [Alfaxalone]
growth [1]: 1.12
growth (Escherichia coli IAI1 [2]): 1.03
growth [3]: 1.02
growth [4]: 1.13
fold change of Histamine concentration [5]: 1.06 (inactive)
fold change of Tryptamine concentration [6]: 0.957 (inactive)
fold change of Tryptamine concentration [7]: 0.959 (inactive)
fold change of Putrescine concentration (Escherichia coli IAI1 [8]): 0.994 (inactive)
fold change of Putrescine concentration [9]: 1.06 (inactive)
fold change of Cadaverine concentration (Escherichia coli IAI1 [10]): 1 (inactive)
fold change of Cadaverine concentration [11]: 1.02 (inactive)
fold change of 2-Phenylethylamine concentration [12]: 0.913 (inactive)

CC(=O)O[C@H]1CC[C@@]2(C)C(=CC[C@@H]3[C@@H]2CC[C@]2(C)C(=O)CC[C@@H]32)C1 [Dehydroisoandosterone 3-acetate]
growth [1]: 0.905
growth (Escherichia coli IAI1 [2]): 1.04
growth [3]: 0.994
growth [4]: 1.08
fold change of Histamine concentration [5]: 1.02 (inactive)
fold change of Tryptamine concentration [6]: 0.937 (inactive)
fold change of Tryptamine concentration [7]: 1.04 (inactive)
fold change of Putrescine concentration (Escherichia coli IAI1 [8]): 1.08 (inactive)
fold change of Putrescine concentration [9]: 1.04 (inactive)
fold change of Cadaverine concentration (Escherichia coli IAI1 [10]): 1.01 (inactive)
fold change of Cadaverine concentration [11]: 1.01 (inactive)
fold change of 2-Phenylethylamine concentration [12]: 1.04 (inactive)

COCc1cnc(C2=NC(C)(C(C)C)C(=O)N2)c(C(=O)O)c1 (stereo unspecified)
growth [1]: 1.1
growth (Escherichia coli IAI1 [2]): 1.04
growth [3]: 0.971
growth [4]: 0.967
fold change of Histamine concentration [5]: 1.03 (inactive)
fold change of Tryptamine concentration [6]: 1.11 (inactive)
fold change of Tryptamine concentration [7]: 1.17 (inactive)
fold change of Putrescine concentration (Escherichia coli IAI1 [8]): 0.961 (inactive)
fold change of Putrescine concentration [9]: 0.797 (inactive)
fold change of Cadaverine concentration (Escherichia coli IAI1 [10]): 0.852 (inactive)
fold change of Cadaverine concentration [11]: 1.06 (inactive)
fold change of 2-Phenylethylamine concentration [12]: 1.43 (inactive)

CCCC1COC(Cn2cncn2)(c2ccc(Cl)cc2Cl)O1 (stereo unspecified)
growth [1]: 0.938
growth (Escherichia coli IAI1 [2]): 1.03
growth [3]: 0.987
growth [4]: 0.947
fold change of Histamine concentration [5]: 0.975 (inactive)
fold change of Tryptamine concentration [6]: 1.04 (inactive)
fold change of Tryptamine concentration [7]: 1.08 (inactive)
fold change of Putrescine concentration (Escherichia coli IAI1 [8]): 0.977 (inactive)
fold change of Putrescine concentration [9]: 0.946 (inactive)
fold change of Cadaverine concentration (Escherichia coli IAI1 [10]): 0.939 (inactive)
fold change of Cadaverine concentration [11]: 0.993 (inactive)
fold change of 2-Phenylethylamine concentration [12]: 1.17 (inactive)

CC1(C(=O)Nc2ccc(O)c(Cl)c2Cl)CCCCC1
growth [1]: 0.939
growth (Escherichia coli IAI1 [2]): 1.02
growth [3]: 1
growth [4]: 1.22
fold change of Histamine concentration [5]: 0.992 (inactive)
fold change of Tryptamine concentration [6]: 0.999 (inactive)
fold change of Tryptamine concentration [7]: 0.96 (inactive)
fold change of Putrescine concentration (Escherichia coli IAI1 [8]): 0.992 (inactive)
fold change of Putrescine concentration [9]: 0.99 (inactive)
fold change of Cadaverine concentration (Escherichia coli IAI1 [10]): 1.03 (inactive)
fold change of Cadaverine concentration [11]: 1 (inactive)
fold change of 2-Phenylethylamine concentration [12]: 0.987 (inactive)
